# Bioassay records deposited in PubChem by several laboratories.
# BJeLR lethal = MLPCN primary cell-based screen for lethality selective to Ras in HRASV12 cells | BJeLR (HRASV12) viability, CellTiter-Glo ATP luminescence, 48 h | inhibition, % (test concentration not listed) | hit rate 0.17% among 300,000 | AID 1554, 2009; in the data active = inhibition above about 50%
# Sa RN4220 lethal = growth inhibition of S. aureus RN4220, primary screen, OD600. 16 h. inhibition, % (concentration not given with the values). hit rate 0.33% among 330,000. AID 1259311, 2017; in the data active = inhibition above about 85%;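 note: plate controls were untreated cells for no effect and reference antibiotic for full effect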
# Sa ugtP lethal = growth inhibition of ugtP-null S. aureus, primary screen, RN4220 ugtP deletion, OD600; 16 h; hit rate 0.54% among 330,000; growth inhibition, % (test concentration not listed); AID 1259309, 2017; in the data active = growth inhibition above about 68%;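 note: plate controls were untreated wells for no effect and antibiotic for full effect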
# PfHsp40 yeast = rescue of yeast from PfHsp40 toxicity, primary screen, S. cerevisiae, ATP luminescence; hit rate 0.68% among 340,000; growth rescue, % at 12.5 µM; S. cerevisiae expressing PfHsp40, growth rescue; in the data active = growth rescue above about 28%, passing the limit was not always enough;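 note: yeast W303a lacking pdr1 and pdr3 grown in galactose medium; growth measured after three days at 30 °C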
# CCHF vOTU inh-1 = CCHFV vOTU protease inhibitors, primary screen, biochemical, Pep-AMC substrate, fluorescence; Crimean-Congo hemorrhagic fever virus L polyprotein viral ovarian tumor (vOTU) protease …; inhibition, % at 11.5 µM; hit rate 0.55% among 370,000; note: 0% = vehicle wells with enzyme and 100% = no enzyme wells
# CCHF vOTU inh-2 = CCHFV vOTU protease inhibitors, confirmation, biochemical, Pep-AMC substrate, fluorescence. Recombinant CCHFV vOTU. hit rate 17% among 1,900. inhibition, % at 11.5 µM. shares compounds with CCHF vOTU inh-1
# * marks the source's active call; other numbers are inactive results; . = no result given. Only some compounds are listed: those with a hit (about 1.6% of all), similar ones and a draw of the others. Cut-off read from the data, not from the text of the source, unless noted: active = inhibition above about 30%; inactive = the rest.
SMILES,BJeLR lethal,Sa RN4220 lethal,Sa ugtP lethal,PfHsp40 yeast,CCHF vOTU inh-1,CCHF vOTU inh-2
CCOc1ccc(Br)cc1S(=O)(=O)Nc1cccc(S(=O)(=O)Nc2ccccc2C(=O)O)c1,.,0.2,44.9,5.4,30.0*,-4.0
C=CCc1cccc(/C=N/c2ncccc2O)c1O,2.0,.,.,-1.4,59.0*,16.3
N#Cc1cc2ccc(N3CCOCC3)cc2cc1C#N,-3.1,8.0,-1.6,-0.1,73.2*,-57.6
CCCCCCCCN1C(=O)[C@@H](CC(=O)NCCCOCCCC)C[C@@]2(C(=O)OC)C1=C[C@H](C(C)C)O[C@@H]2C1CC1,.,.,.,.,35.3*,36.9*
COc1cc(/C=C2\SC(=S)N(NS(=O)(=O)c3ccccc3)C2=O)ccc1O,-7.9,56.6,31.1,-1.0,18.1,.
C=CCNC(=S)NNc1nc2c(c(=O)[nH]1)C1(CCCCC1)Cc1ccccc1-2,-1.9,-17.7,85.4*,3.2,4.9,.
O=C(Nc1nnc(C2CC2)o1)c1ccc(S(=O)(=O)N2CCCCC2)cc1,11.2,44.4,3.6,-0.4,-3.7,.
CCCCCCC[C@@H](C/C=C/CCC(=O)O)OC,.,7.4,7.5,-0.1,-1.6,.
CC(C)NC(=O)N(C)CC1Oc2ccc(NS(=O)(=O)c3cccs3)cc2C(=O)N(C(C)CO)CC1C (stereo not drawn),.,8.0,-4.8,.,.,.
O=C(NC(=S)Nc1ccc(N2CCOCC2)cc1)c1ccccc1,-5.1,4.1,46.0,0.3,0.1,.
Cc1c(P(=S)(c2ccccc2)c2ccccc2)[n+]2ccccc2n1C/C=C/c1ccccc1,.,.,.,.,30.1*,-32.6
O=C(COC(=O)Cc1ccccc1)Nc1ccc(SC(F)F)cc1,.,0.6,-1.1,-1.0,3.8,.
CCc1nnc(NS(=O)(=O)c2ccc(NC(=S)NC(=O)c3ccccc3)cc2)s1,-9.4,17.8,74.2,0.4,1.2,.
COc1ccc(N=Nc2ccc(N)nc2N)cc1,-8.2,.,.,-0.1,7.0,.
Cc1cc(NS(=O)(=O)c2ccc(NC(=O)c3oc4ccccc4c3C)cc2)no1,5.9,-1.6,-28.0,2.0,31.1*,-5.2
NCCCCC(N)c1nnc(C(CCC(=O)O)NC(=O)C2CCNCC2)o1 (stereo not drawn),.,3.3,-0.4,.,.,.
O=[N+]([O-])c1cccc2c([N+](=O)[O-])cccc12,.,8.9,1.9,-0.5,15.2,.
CC(C)NC1=C(Cl)C(=O)c2ccccc2C1=O,3.5,85.5,63.7,-1.8,59.4*,59.5*
Cn1c(/C=C/c2ccccc2)nc2ccccc2c1=O,6.8,7.0,-6.0,0.0,-7.2,.
COc1ccc(Cc2nccc3cc(OC)c(OC)cc23)cc1OC,10.2,-2.7,-0.4,-0.6,91.8*,39.8*
Oc1ccccc1CNc1cccc2cccnc12,-19.5,-2.8,3.4,0.6,52.0*,90.8*
CC(=O)N(Cc1ccc(F)cc1)C1=C(NCCc2ccccc2)C(=O)c2ccccc2C1=O,34.7,33.3,-0.5,-1.1,86.8*,62.7*
CC(=O)c1cccc(-c2ccnc3c2CC(C(=O)Nc2cccc(C(F)(F)F)c2)O3)c1 (stereo not drawn),.,.,.,.,33.1*,-7.8
CCn1ncc(C=NNC(=O)COc2ccccc2)c1C,.,-3.9,0.8,.,.,.
O=C(Nc1sc2c(c1C(=O)O)CCCCC2)c1ccccc1F,5.5,16.1,-13.0,2.2,36.5*,-4.8
SMILES,BJeLR lethal,Sa RN4220 lethal,Sa ugtP lethal,PfHsp40 yeast,CCHF vOTU inh-1,CCHF vOTU inh-2
Cc1ccc(C(=O)O)cc1N1C(=O)c2cccc3c([N+](=O)[O-])ccc(c23)C1=O,-0.6,.,.,3.6,9.3,.
CCc1ccc(CNC(=O)Cc2ccc(NC(=O)C3=C(C)OCCS3)cc2)cc1,53.1*,.,.,-0.6,13.6,.
O=C(NCc1ccncc1)C1Cc2c(-c3ccccc3Oc3ccccc3)ccnc2O1 (stereo not drawn),.,.,.,.,32.2*,-14.3
Cc1c(CC(=O)O)c(=O)oc2c(C)c3occ(-c4ccc(Br)cc4)c3cc12,4.5,.,.,0.8,-17.6,.
Fc1ccc(-c2nnc(Cc3ccc(Cl)cc3)o2)cc1,4.1,3.7,5.0,1.6,30.5*,-15.0
CCN1/C(=C/C=C/c2oc3ccc(-c4ccccc4)cc3[n+]2CC)Oc2ccc(-c3ccccc3)cc21,79.7*,97.2*,99.6*,129.0*,36.7*,17.5
O=C(NNC1=C(C(=O)C(F)(F)F)CCC1)c1cccc(O)c1,5.4,6.3,24.7,-0.8,8.6,.
CCOC(=O)c1ccc(N2Cc3ccccc3C2=NC(=O)c2cccc([N+](=O)[O-])c2)cc1,-8.9,10.1,18.0,1.5,-0.9,.
CCc1cc(-c2onc(C)c2-c2cscn2)c(O)cc1OC,-5.6,4.3,0.0,1.6,30.5*,-6.6
CC(=O)c1ccc(-n2c(C)ccc2-c2ccccc2)cc1,-5.3,3.8,37.9,6.6,-6.5,.
Nc1ncc(Br)cc1S(=O)(=O)Nc1cc(C(F)(F)F)cc(C(F)(F)F)c1,11.4,.,.,0.2,31.8*,13.0
COC(=O)c1ccc(COc2nc(C)cc(C)c2C#N)o1,-6.8,1.2,1.8,-0.7,31.6*,-1.6
O=[N+]([O-])c1cc(Br)ccc1NS(=O)(=O)c1ccccc1,.,9.9,-10.8,64.8*,7.2,.
CCOC(=O)NN=C(C)/C=C/c1ccccc1,.,2.9,4.4,.,.,.
CN(N=Cc1ccc2c(c1)OCO2)c1ccccc1,.,4.7,-6.0,.,.,.
COc1ccc(CSC2=C(C#N)C(=O)NC3(CCCCC3)S2)cc1,.,.,.,.,19.5,.
CCN(CC)C(=O)CN(c1cc2c(cc1OC)oc1ccccc12)S(=O)(=O)c1ccc(C)cc1,-4.4,-2.3,7.3,0.5,30.2*,-22.7
N#Cc1c(-c2cccs2)nc(SCC(=O)c2cccs2)[nH]c1=O,1.5,3.7,40.2,0.5,31.4*,-3.3
Nc1cc2c3c(cccc3c1)C(=O)N(CCN1CCCC1)C2=O,38.2,-1.9,5.8,-0.8,1.7,.
O=C(NN=Cc1ccco1)c1cc2ccccc2o1,.,2.7,-7.3,.,.,.
C=C(C)COc1ccc(-c2nc(N)ncc2-c2ccc(OC)cc2)c(O)c1,.,-7.2,-0.1,.,29.8*,-8.0
CCCCC[C@@H]1C=C(C(=O)O)[C@H](c2cccc(C)c2)N1S(=O)(=O)c1ccc(C)cc1,.,20.4,5.2,6.5,31.9*,5.1
CCOC(=O)c1c(CC(C)C)csc1N=CC1C(=O)CCCC1=O,.,13.4,10.2,.,.,.
CCC(=O)NCc1cc(-c2nn(C)c(=O)c3ccccc23)ccc1C,8.0,5.8,9.3,0.2,-0.8,.
CCCCCCCCN1C(=O)[C@H](CC(=O)N2CCSCC2)C[C@@]2(C(=O)OCC)CCCC=C12,.,.,.,.,38.9*,3.0
COC(=O)C[C@](O)(CCCC(C)(C)O)C(=O)O[C@@H]1C(OC)=C[C@]23CCCN2CCc2cc4c(cc2[C@H]13)OCO4,92.0*,.,.,.,.,.
O=C(Nc1cccc(Cl)c1)Nc1cccc(Cl)c1,3.6,1.9,-17.8,-1.0,13.0,.
